In PubChem BioAssay (NCATS) one finds Potency and outcome data, which are given here for seven compounds.

A number with no mark means an inactive call. Inconclusive results are not listed. The source made the active and inactive calls. Unless noted, calls come from the whole dose curve.

Test [1] has as its target Cytochrome P450 1A2 (Homo sapiens) (UniProt P05177). Kind of test: p450-cyp1a2 (AID 410). Note: potency is the fitted concentration of half-maximal effect. The method in brief: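 Human CYP1A2 (20nM) demethylated Luciferin-ME at its Km (100uM) in 100mM KPO4. After 10 min compound preincubation, NADPH regeneration ran the reaction 60 min at room temperature. Luciferin was read by luminescence, normalized to 57 uM furafylline.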
For test [2], the target named is Glucocorticoid receptor (Homo sapiens) (UniProt P04150). The test can be described thus: GR-GFP Redistribution (AID 450;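 active = compounds whose dose series gives a full or clear partial fitted curve of increased nuclear translocation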; note: potency is the fitted concentration of half-maximal effect). The settings on record: U2OS GR-GFP nuclear translocation, laser cytometry, 2 h.
Test [3] shares this target. Kind of test: GR-EFC Redistribution (AID 451). Note: potency is the fitted concentration of half-maximal effect. The following applies: CHO-K1 GR-EFC translocation, beta-gal luminescence, 2 h. The method in brief: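 CHO-K1 cells expressing nuclear EA and GR-ED fragments of b-gal; compounds titrated up to 46 uM final, 2 h at 37 C. GR nuclear translocation read as complemented b-gal luminescence after 1 h RT detection.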
Test [4] deals with Mitogen-activated protein kinase 10 (Mus musculus) (UniProt Q61831). Kind of test: JNK3 AlphaScreen Assay (AID 530; active = well fitted curve in either direction with a large enough effect, not every such curve was filed as active;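 note: kinase came from lysate of stimulated human HepG2 cells; signal reports phosphorylation of biotinylated GST-cJun 1-79 at Ser73 with 10 µM ATP; series mostly up to about 57 µM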). The method in brief:
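qHTS format: compounds tested as titrations against IL-1beta/TNF-alpha-activated HepG2 lysate JNK3 with biotin-GST-cJun substrate and 10 uM ATP at room temperature. Loss of anti-phospho-cJun AlphaScreen signal indicates inhibition.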
In general terms: Bead proximity is the source of the signal in Alpha formats.

In test [5] the target is 3',5'-cyclic-AMP phosphodiesterase 4B (Homo sapiens) (UniProt Q07343). The test can be described thus: qHTS Assay for Inhibitors of PDE-IV (AID 607; active = well fitted activation curve with a large enough effect in the main read-out, with a control signal flat, not every such curve was filed as active). The method in brief:
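The readout is membrane depolarisation from a cAMP-sensing CNG channel, detected with a potential dye at ex 535/em 590. Cells were HEK293-derived (endogenous PDE-IV) at 1000 cells/well, titrated up to 22.9 uM final.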
(In qHTS, concentration-response curves come from the screen itself.)

The target of test [6] is Cytochrome P450 2C9 (Homo sapiens) (UniProt P11712). The test can be described thus: qHTS Assay for Inhibitors and Substrates of Cytochrome P450 2C9 (AID 883; active = well fitted curve in the direction sought with a large enough effect; an effect the other way counts as inactive or inconclusive; note: nearly all actives have a fitted effect of over 60% in size). The method in brief:
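Signal: luciferase luminescence reporting luciferin produced by CYP2C9. Conditions: 10nM enzyme, Luciferin-H 100uM at KM, 25mM KPO4, 37C, 60 min NADPH-driven reaction. Reference: 57uM sulphaphenazole as 100% inhibition.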

Test [7] deals with Cytochrome P450 3A4 (Homo sapiens) (UniProt P08684). Kind of test: qHTS Assay for Activators of Cytochrome P450 3A4 (AID 885; active = well fitted curve in the direction sought with a large enough effect; an effect the other way counts as inactive or inconclusive; note: nearly all actives have a fitted effect of over 65% in size). In a few lines:
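Steps: enzyme/substrate mix dispensed; compound added, 10 min RT; NADPH regeneration solution added, 60 min RT; luciferin detection buffer stops reaction; 20 min later luminescence measured.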

In test [8] the target is Cytochrome P450 2D6 (Homo sapiens) (UniProt P10635). Kind of test: qHTS Assay for Inhibitors and Substrates of Cytochrome P450 2D6 (AID 891; active = well fitted curve in the direction sought with a large enough effect; an effect the other way counts as inactive or inconclusive;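 note: luciferin methyl ether substrate demethylated by CYP2D6 with NADPH regeneration; nearly all actives have a fitted effect of over 60% in size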). The method in brief: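 Human CYP2D6 (5 nM) with 30 uM Luciferin-ME EGE (at Km) in 100 mM KPO4, compound preincubated 10 min, then NADPH regeneration system for 60 min at room temperature. Luciferin read by luminescence; normalized to 1.43 uM quinidine.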

For test [9], the target named is Cytochrome P450 2C19 (Homo sapiens) (UniProt P33261). Kind of test: qHTS Assay for Inhibitors and Substrates of Cytochrome P450 2C19 (AID 899; active = well fitted curve in the direction sought with a large enough effect; an effect the other way counts as inactive or inconclusive; note: nearly all actives have a fitted effect of over 60% in size). In a few lines: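 Signal comes from luciferase acting on luciferin released by CYP2C19-mediated hydroxylation of Luciferin-H EGE, 10uM (KM). Assay mix: 5nM enzyme, 50mM KPO4; 60 min at 37C with NADPH regeneration. Data normalized against 57uM ketoconazole.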

Test [10] is described as follows: Confirmation and Secondary Assay for Modulators of Hemoglobin Beta Chain Splicing at IVS2 654 locus (AID 910; active = well fitted curve in the direction sought with a large enough effect; an effect the other way counts as inactive or inconclusive;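 note: HeLa cells stably carrying EGFP split by mutant beta-globin IVS2-654 intron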). In a few lines:
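HeLa cells stably expressing EGFP interrupted by β-globin IVS2-654 intron, seeded overnight in Opti-MEM/2% FCS, then treated 2 days at 37 °C. Restored splicing read as total peak GFP intensity per well by laser scanning cytometry (488 nm excitation, 500–520 nm emission); 500 nM antisense PNA as control.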

Test [11] is described as follows: Confirmation and Secondary Assay for Modulators of Hemoglobin Beta Chain Splicing at IVS2 705 locus (AID 930; active = well fitted curve in the direction sought with a large enough effect; an effect the other way counts as inactive or inconclusive;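 note: HeLa cells stably expressing the EGFP-705 splicing reporter; GFP fluorescence per well restored by corrected splicing of the IVS2-705 intron in EGFP; series mostly up to about 46 µM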). In a few lines:
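HeLa IVS2-705 EGFP reporter cells, 500/well, compound 2 d at 37C; correct splicing yields fluorescent EGFP. Control: 500 nM antisense PNA. Read-out: total peak GFP intensity.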

For test [12], the target named is DNA dC->dU-editing enzyme APOBEC-3G (Homo sapiens) (UniProt Q9HC16). Kind of test: qHTS for inhibitors of Vif-A3G interactions: Validation (AID 588379; active = well fitted curve in the direction sought with a large enough effect; an effect the other way counts as inactive or inconclusive). The method in brief: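 HeLa cells stably expressing Vif and A3G-eYFP, 700 cells/well, incubated overnight at 37 deg C, then exposed to compound overnight at 37 deg C. Inhibition of Vif-mediated degradation read as increased yellow fluorescence (Ex 488/Em 500-530) by laser-scanning cytometry.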

A short description of test [13]: qHTS for Inhibitors of the Functional Ribonucleoprotein Complex (vRNP) of Lassa (LASV) Arenavirus: LASV Primary Screen - GLuc reporter signal (AID 1347082; calls by dose curve; tested in HEK293 reporter line; note: nearly all actives have a fitted effect of over 60% in size; note: potency is the fitted concentration of half-maximal effect).
A short description of test [14]: qHTS for Inhibitors of the Functional Ribonucleoprotein Complex (vRNP) of Lassa (LASV) Arenavirus: Viability assay - alamar blue signal for LASV Primary Screen (AID 1347083; calls by dose curve; tested in HEK293 reporter line; note: nearly all actives have a fitted effect of over 80% in size; note: potency is the fitted concentration of half-maximal effect).
The target of test [15] is Nucleoprotein (Lymphocytic choriomeningitis virus (strain Armstrong)) (UniProt P09992). The test can be described thus: qHTS for Inhibitors of the Functional Ribonucleoprotein Complex (vRNP) of Lymphocytic Choriomeningitis Arenaviruses (LCMV): LCMV Primary Screen - GLuc reporter signal (AID 1347086). Note: nearly all actives have a fitted effect of over 70% in size. Note: potency is the fitted concentration of half-maximal effect.
Test [16] relates to Zika virus NS2B-NS3 protease. The test can be described thus: Primary screen GU AMC qHTS for Zika virus inhibitors (AID 1347154; active = well fitted curve in the direction sought with a large enough effect; an effect the other way counts as inactive or inconclusive; note: nearly all actives have a fitted effect of over 70% in size). The method in brief:
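Unlinked Zika NS2B hydrophilic domain–NS3 protease complex at 25 nM in 10 mM Tris-HCl pH 8.0, 0.01% Tween 20, with an AMC peptide substrate. Fluorescence change (340/450 nm) over 15 min at room temperature, normalized to controls, fitted to 4-parameter Hill.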

Test [17] is described as follows: Confirmatory qHTS for VERO E6 Cytotoxicity Assay: Counterscreen for SARS-CoV-2 CPE Assay (AID 1508605). Note: nearly all actives have a fitted effect of over 60% in size. Note: potency is the fitted concentration of half-maximal effect.
Test [18] is described as follows: Confirmatory qHTS for activators (rescue) of SARS-CoV-2 Cytopathic Effect (CPE) (AID 1508606). Note: potency is the fitted concentration of half-maximal effect; nearly all actives have a fitted effect of over 70% in size.
The nature of test [19]: Confirmatory qHTS to identify inhibitors of SARS-CoV-2 cell entry (AID 1645844). Note: potency is the fitted concentration of half-maximal effect; nearly all actives have a fitted effect of over 45% in size. The method in brief:
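HEK293-ACE2 cells were pretreated 1 h with compound, then infected with MLV-based pseudoparticles bearing C-terminally truncated Wuhan-Hu-1 spike for 48 h at 37C; luciferase luminescence normalized to spike PP and bald PP wells.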

Test [20] is described as follows: VSVG counterscreen qHTS to identify inhibitors of SARS-CoV-2 cell entry (AID 1645847). Note: potency is the fitted concentration of half-maximal effect; nearly all actives have a fitted effect of over 65% in size. The method in brief:
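Counterscreen using VSV-G (not spike) pseudotyped MLV particles on ACE2-expressing Expi293F cells after 1 h compound preincubation; infection ran 48 h at 37 °C. Data normalized to VSV-G PP and bald-PP wells.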

Nucleoprotein (Lymphocytic choriomeningitis virus (strain Armstrong)), sequence (P09992 whole entry, looked up): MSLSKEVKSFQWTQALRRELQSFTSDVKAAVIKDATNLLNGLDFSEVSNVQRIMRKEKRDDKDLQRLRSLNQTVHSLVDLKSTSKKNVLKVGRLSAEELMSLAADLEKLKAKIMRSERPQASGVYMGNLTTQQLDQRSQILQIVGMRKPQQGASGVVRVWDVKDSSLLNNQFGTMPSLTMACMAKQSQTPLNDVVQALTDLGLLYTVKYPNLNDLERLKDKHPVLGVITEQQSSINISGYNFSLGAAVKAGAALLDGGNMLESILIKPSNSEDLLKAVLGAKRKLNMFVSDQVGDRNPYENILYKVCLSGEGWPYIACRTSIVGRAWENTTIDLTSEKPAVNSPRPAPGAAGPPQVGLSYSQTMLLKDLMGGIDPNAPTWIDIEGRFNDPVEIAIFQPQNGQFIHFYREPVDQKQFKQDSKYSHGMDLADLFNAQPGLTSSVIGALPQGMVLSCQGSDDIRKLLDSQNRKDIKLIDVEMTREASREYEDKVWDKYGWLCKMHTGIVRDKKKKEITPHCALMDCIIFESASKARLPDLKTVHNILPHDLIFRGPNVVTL
Glucocorticoid receptor (Homo sapiens), sequence (P04150 whole entry, looked up, the tested form may be a part): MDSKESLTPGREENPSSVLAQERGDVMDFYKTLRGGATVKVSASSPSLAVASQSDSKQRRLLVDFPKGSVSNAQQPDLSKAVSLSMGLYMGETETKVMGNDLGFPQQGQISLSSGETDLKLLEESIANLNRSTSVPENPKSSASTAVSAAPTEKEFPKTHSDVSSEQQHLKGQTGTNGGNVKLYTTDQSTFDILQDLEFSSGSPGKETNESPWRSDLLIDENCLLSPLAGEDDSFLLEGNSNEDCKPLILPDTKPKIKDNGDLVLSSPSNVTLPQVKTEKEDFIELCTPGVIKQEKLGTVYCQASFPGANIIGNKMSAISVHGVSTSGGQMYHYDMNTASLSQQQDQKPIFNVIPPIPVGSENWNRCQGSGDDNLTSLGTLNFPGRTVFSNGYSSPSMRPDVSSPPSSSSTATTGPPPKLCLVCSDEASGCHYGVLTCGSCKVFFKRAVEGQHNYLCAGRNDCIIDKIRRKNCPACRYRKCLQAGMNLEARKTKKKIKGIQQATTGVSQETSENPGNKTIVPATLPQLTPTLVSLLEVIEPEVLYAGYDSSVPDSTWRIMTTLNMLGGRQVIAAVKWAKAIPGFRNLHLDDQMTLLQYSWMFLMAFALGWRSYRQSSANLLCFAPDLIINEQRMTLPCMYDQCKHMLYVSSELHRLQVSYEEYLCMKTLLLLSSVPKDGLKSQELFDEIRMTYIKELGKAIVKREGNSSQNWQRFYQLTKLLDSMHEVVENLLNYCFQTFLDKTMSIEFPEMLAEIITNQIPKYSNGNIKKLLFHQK
Cytochrome P450 3A4 (Homo sapiens), sequence (P08684 whole entry, looked up): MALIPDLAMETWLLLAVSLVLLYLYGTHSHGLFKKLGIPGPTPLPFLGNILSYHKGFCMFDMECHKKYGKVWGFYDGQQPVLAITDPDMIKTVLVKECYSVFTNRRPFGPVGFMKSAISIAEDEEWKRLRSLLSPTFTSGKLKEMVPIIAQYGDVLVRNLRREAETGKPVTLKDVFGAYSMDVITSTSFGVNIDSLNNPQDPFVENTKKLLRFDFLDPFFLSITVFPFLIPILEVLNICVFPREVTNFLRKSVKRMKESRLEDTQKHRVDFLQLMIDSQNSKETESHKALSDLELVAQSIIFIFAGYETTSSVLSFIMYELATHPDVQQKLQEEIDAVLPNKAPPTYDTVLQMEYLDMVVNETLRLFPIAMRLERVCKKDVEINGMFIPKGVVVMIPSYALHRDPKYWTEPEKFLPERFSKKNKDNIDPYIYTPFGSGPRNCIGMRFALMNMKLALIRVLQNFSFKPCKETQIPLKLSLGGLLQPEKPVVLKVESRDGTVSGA
Cytochrome P450 2C9 (Homo sapiens), sequence (P11712 whole entry, looked up): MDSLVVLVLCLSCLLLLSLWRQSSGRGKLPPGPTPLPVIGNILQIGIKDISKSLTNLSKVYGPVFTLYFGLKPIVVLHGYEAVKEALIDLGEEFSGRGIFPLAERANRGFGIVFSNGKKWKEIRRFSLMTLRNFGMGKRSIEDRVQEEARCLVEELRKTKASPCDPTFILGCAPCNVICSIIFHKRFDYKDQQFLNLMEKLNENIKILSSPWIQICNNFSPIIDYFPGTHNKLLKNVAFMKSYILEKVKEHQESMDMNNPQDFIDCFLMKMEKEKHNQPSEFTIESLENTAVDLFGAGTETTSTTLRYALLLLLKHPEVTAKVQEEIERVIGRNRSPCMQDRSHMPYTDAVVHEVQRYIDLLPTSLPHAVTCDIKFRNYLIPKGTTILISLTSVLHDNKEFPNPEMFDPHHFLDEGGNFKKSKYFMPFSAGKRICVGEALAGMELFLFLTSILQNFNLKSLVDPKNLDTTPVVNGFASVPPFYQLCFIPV
DNA dC->dU-editing enzyme APOBEC-3G (Homo sapiens), sequence (Q9HC16 whole entry, looked up): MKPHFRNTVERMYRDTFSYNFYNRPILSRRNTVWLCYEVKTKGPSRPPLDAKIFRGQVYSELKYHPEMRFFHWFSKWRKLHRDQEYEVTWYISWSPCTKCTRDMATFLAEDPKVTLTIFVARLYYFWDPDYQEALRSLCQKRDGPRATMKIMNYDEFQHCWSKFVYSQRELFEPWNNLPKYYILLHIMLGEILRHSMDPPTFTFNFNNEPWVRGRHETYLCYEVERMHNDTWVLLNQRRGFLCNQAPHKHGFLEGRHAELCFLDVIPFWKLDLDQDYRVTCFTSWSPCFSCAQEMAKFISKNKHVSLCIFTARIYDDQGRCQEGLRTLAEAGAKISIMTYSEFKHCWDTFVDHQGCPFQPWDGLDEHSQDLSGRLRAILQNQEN
Cytochrome P450 2C19 (Homo sapiens), sequence (P33261 whole entry, looked up): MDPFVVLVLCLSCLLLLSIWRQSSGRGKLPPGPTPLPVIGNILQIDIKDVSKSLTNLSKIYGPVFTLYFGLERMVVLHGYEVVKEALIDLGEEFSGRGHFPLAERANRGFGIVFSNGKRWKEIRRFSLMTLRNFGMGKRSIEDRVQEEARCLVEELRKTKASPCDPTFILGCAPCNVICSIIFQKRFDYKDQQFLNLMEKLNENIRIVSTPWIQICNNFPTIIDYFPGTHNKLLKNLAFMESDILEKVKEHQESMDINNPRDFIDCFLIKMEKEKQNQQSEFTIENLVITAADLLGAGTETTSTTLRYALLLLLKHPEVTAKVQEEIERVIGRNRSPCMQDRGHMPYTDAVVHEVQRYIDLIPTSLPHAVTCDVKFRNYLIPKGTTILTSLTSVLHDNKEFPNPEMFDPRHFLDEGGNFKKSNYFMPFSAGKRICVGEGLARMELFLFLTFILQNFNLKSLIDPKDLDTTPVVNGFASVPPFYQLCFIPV
Cytochrome P450 2D6 (Homo sapiens), sequence (P10635 whole entry, looked up): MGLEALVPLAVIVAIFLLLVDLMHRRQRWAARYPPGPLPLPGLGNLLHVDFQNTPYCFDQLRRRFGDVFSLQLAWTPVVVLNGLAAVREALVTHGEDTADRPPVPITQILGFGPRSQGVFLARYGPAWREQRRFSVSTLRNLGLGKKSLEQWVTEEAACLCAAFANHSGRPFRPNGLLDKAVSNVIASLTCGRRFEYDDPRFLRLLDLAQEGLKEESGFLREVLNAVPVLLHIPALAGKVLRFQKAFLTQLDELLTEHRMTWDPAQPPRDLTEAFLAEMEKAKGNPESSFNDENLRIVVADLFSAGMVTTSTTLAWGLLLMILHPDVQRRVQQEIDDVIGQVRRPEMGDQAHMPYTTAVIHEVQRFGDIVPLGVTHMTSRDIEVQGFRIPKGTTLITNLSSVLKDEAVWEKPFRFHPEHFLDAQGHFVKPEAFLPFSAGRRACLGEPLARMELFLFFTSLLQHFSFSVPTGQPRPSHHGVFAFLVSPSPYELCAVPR
Cytochrome P450 1A2 (Homo sapiens), sequence (P05177 whole entry, looked up): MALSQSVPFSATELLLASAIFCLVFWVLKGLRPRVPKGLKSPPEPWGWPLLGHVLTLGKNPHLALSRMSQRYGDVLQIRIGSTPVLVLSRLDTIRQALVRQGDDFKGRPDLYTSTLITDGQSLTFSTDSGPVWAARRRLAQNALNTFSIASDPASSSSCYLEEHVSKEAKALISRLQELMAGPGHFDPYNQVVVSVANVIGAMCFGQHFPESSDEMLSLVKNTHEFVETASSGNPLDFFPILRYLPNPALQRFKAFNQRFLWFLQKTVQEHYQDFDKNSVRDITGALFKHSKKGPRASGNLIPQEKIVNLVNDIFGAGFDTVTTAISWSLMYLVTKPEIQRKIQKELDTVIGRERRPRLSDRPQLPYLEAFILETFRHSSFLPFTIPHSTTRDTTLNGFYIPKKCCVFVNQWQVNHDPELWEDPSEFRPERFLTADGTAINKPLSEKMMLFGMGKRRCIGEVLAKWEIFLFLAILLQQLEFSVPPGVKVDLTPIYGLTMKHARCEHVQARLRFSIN
3',5'-cyclic-AMP phosphodiesterase 4B (Homo sapiens), sequence (Q07343 whole entry, looked up): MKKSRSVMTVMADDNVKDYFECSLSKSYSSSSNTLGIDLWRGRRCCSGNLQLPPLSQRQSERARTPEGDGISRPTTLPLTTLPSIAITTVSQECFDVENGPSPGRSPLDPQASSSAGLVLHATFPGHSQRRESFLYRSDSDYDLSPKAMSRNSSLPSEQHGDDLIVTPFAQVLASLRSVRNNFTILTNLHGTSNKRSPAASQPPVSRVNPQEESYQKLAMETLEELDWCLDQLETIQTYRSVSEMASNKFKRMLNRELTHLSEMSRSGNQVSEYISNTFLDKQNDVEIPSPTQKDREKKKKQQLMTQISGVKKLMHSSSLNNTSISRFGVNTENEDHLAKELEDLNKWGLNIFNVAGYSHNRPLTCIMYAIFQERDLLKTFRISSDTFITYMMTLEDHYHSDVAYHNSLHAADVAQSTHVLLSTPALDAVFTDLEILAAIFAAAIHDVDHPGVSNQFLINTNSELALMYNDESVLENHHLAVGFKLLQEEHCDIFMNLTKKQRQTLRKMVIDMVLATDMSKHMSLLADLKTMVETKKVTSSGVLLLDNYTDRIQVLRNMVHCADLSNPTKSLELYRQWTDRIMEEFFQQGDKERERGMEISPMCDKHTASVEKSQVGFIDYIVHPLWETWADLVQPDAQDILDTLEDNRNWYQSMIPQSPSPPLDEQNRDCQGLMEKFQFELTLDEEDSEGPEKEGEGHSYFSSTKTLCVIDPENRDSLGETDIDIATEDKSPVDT

In the case of `COc1cccc2c1cc([N+](=O)[O-])c1c(C(=O)O)cc3c(c12)OCO3`, the Potency was 31.6 µM (active) in test [1], > 46 µM in [2] and > 46 µM in test [3]. Further, the compound was classed as inactive in [4] and in test [11]. In addition, the Potency entry in [5], in test [6], in test [7], in [8], in test [9] and in test [10] was “inactive” throughout. Moreover, the Potency result in [12], in test [13], in test [14], in test [15] and in [16] was “inactive” in each case.
For `COc1c2ccoc2c(OC[C@@H](O)C(C)(C)OC)c2oc(=O)ccc12`, the Potency result in test [13], in test [14] and in [15] was “inactive” each time.
In the case of `C[C@]12C=CC(=O)C=C1CC[C@@H]1[C@@H]2CC[C@]2(C)C(=O)CC[C@@H]12`, the Potency entry in test [13], in [14] and in test [15] was “inactive” throughout.
For the compound `C=C(C)[C@@]12OC3(c4ccccc4)O[C@@H]1[C@@H]1[C@@H]4O[C@]4(CO)[C@@H](O)[C@]4(O)C(=O)C(C)=C[C@H]4[C@@]1(O3)[C@H](C)[C@H]2OC(=O)/C=C/C=C/c1ccccc1`, the Potency entry in [13], in test [14] and in test [15] was “inactive” each time.
Regarding `COc1ccc(CCC(=O)c2c(O)cc(O[C@@H]3O[C@H](CO)[C@@H](O)[C@H](O)[C@@H]3O[C@@H]3O[C@@H](C)[C@H](O)[C@@H](O)[C@@H]3O)cc2O)cc1O`, the Potency is 7.69 µM (active) in [13], 5.44 µM (active) in test [14] and 6.11 µM (active) in test [15].
Regarding `NC(=O)c1cccc2cn(-c3ccc([C@@H]4CCCNC4)cc3)nc12`, the Potency result in [13], in [15] and in test [17] was “inactive” each time. Further, the Potency was 10.9 µM (active) in test [14], 11.2 µM (active) in test [18], 4.29 µM (active) in [19] and 2.15 µM (active) in test [20].
`CC(C)(C)Cn1c(N)nc2ccc(-c3[nH]c(C(C)(C)C)nc3-c3ccc(F)cc3)nc21`: the Potency result in test [13], in test [14] and in [15] was “inactive” in each case. Moreover, the results for the Potency in [17] and in [18] were 11.2 µM (active) and 1.58 µM (active), respectively.
